Measured values published in ChEMBL document CHEMBL3988442, “University of Dundee, Small-Polar-MMV Screening Library” (2021).

Experiments:
[1] = molecular target: T1, Aspartate--tRNA(Asp/Asn) ligase (Mycobacterium tuberculosis (strain ATCC 25618 / H37Rv)) (UniProt P9WFW3); assay: Assay for Asp RNA synthetase-1 from Mycobacterium tuberculosis; format: functional; set-up: scale not given: direction of the effect not stated beside the values; settings: 30 µM; further: in the data most compounds retested in dose-response had high values
T1 sequence (whole entry): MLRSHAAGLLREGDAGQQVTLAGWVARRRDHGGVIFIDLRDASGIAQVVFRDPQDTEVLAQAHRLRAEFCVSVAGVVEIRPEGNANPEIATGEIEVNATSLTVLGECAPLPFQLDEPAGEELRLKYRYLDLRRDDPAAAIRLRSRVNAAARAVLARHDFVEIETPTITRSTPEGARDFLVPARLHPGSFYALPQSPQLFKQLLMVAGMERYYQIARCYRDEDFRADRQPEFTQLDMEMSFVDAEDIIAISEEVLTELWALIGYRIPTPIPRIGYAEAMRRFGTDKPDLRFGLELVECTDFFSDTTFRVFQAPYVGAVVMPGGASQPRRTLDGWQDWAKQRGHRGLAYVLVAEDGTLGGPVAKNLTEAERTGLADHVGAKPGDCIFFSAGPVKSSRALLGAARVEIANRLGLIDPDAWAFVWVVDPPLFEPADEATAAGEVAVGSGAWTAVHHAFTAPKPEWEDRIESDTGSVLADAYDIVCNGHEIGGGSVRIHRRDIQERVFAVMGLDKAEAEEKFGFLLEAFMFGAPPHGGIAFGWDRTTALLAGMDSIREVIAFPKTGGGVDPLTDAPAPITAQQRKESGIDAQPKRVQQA

[2] = molecular target: Shiga toxin 2 (Escherichia coli O157:H7) (UniProt P09385+P09386); assay: E. coli 0.157:H7 Shiga Toxin SOP - stx2 screening assay; format: functional; set-up: scale not given: direction of the effect not stated beside the values; settings: 30 µM

Compound	Percent Effect [1] [%]	Percent Effect [2] [%]
Cc1nc(C2CCCN2CC(=O)NCCOc2ccccc2)no1 (centres undefined)	1.81	-11.3
CC(=O)NCC(=O)N1CCN(CC2CC2)c2ncccc2C1	-4.63	-0.0207
CCc1nc(C2CCCN(C(=O)c3ccc(OC(C)C)nc3)C2)no1 (centres undefined)	-1.24	17.3
CCOc1nnc(CN(C)C2CCCN(c3cccnn3)C2)s1 (centres undefined)	3.86	-25.9
CCOCCN1CCn2c(C)nnc2C1	1.76	-30.6
COc1ccc(C[C@H]2CN(c3nnc(C)s3)CC[C@@H]2OC)cc1	7.75	-17.5
Cc1nccn1C1CCCN(C(=O)c2cc(O)nc3ccccc23)C1 (centres undefined)	1.77	5.42
Cc1nc(C)n(CC2CCCN(Cc3cccc(C#N)c3)C2)n1 (centres undefined)	3.85	25.5
Cc1cc(-c2nn(C)c(Cl)c2CN2Cc3ccccc3C(O)C2)no1 (centres undefined)	8.53	43.3
Cc1nc(C)n(C2CCCN(C(=O)c3ccc4c(c3)COC4)C2)n1 (centres undefined)	0.699	-16.5
O=C(Nc1ccc(CCN2CCC(O)CC2)cc1)Nc1cccnc1	-0.212	-83.7
CCOCC1CN(S(C)(=O)=O)Cc2ncn(CC3CC3)c21 (centres undefined)	-0.663	-6.21
CC(C)c1n[nH]c(C(=O)Nc2ccnn2C(C)C)c1Br	-9.11	-15.3
CCOc1ccccc1C(CC(=O)Nc1nc(C)cs1)NC(C)=O (centres undefined)	-0.233	30.8
CCN(CC1CCOC1)C(=O)Nc1ccc(-n2cncn2)nc1 (centres undefined)	-0.722	-25.9
CCc1nc(CC(=O)N2CCn3c(nnc3C(F)(F)F)C2)cs1	1.3	17.9
CCc1nc(C2CCCN(C(=O)c3cn(C)nc3C)C2)no1 (centres undefined)	-7.17	-20.7
CCOCCC(=O)N1CCCC(c2ncc[nH]2)C1 (centres undefined)	-0.374	-22.5
Cn1ccnc1CN1CCC2(CC1)CC(NC(=O)c1ccccn1)CO2 (centres undefined)	2.38	-19.4
c1ccc2c(N3CCCC3Cn3cccn3)ncnc2c1 (centres undefined)	0	-23.1
O=C(NCCCOCC1CC1)Nc1cccnc1N1CCOCC1	-1.34	4.93
Cc1cc(CN2CCN(C(=O)NCc3nc(C)cs3)CC2)on1	2.33	27.5
CCC(=O)N1CCN(Cc2cc(-c3ccncc3)nn2C)CC1	-0.849	-10.7
CC(NC(=O)NCC1(c2ccccc2)CCC1)c1nncn1C (centres undefined)	0.759	14.9

Compound	Percent Effect [1] [%]	Percent Effect [2] [%]
COCC(=O)N1CCC(c2nccn2CC2CC2)CC1	-0.435	-12.6
CCNC(=O)[C@@H]1C[C@H](NC(=O)Cc2ccsc2)CN1Cc1ccc(C)o1	-0.518	18.7
CC(C(=O)N1CCc2ccccc2C1)n1cc(Br)cn1 (centres undefined)	2.59	-59.4
COCCOc1ccccc1CNCc1c(C)nn(C)c1N(C)C	2.62	23.1
Fc1cnc(N2CCC3(COCc4cnc(NCC5CC5)nc43)C2)nc1 (centres undefined)	1.39	2.48
CCC(C)N(C)CCNC(=O)NCc1cccc(-n2cncn2)c1 (centres undefined)	-1.54	-5.27
Cc1cc(NC(=O)CN2CCc3nn(C)c(=O)cc3C2)on1	11.6	-13.1
Cc1occc1CNC(=O)N(CCCO)C1CCc2ccccc21 (centres undefined)	-3.25	8.04
CNC(=O)c1ccc(C2CN(C(=O)COC)CCO2)nc1 (centres undefined)	5.69	1.8
Fc1ccc(-c2cnc(CN3CCCC3Cn3cccn3)o2)cc1 (centres undefined)	-1.83	8.21
CNC(=O)[C@H]1CCS(=O)(=O)[C@@H]2CN(Cc3ccc(OC)cc3)C[C@H]12	-0.605	3.61
CC(C)(C)c1cnc(CN2CCC(c3ccnn3CCO)CC2)o1	-2.6	-1.72
CCc1nccn1C1CCCN(C(=O)c2cnn3ccc(C)nc23)C1 (centres undefined)	0.632	11.2
Cc1nn(C)c(N2CCOCC2)c1CNC(c1cccs1)C(C)C (centres undefined)	1.8	25.3
COC(=O)c1cc(OCC2CCC2)cc(C(=O)N[C@@H]2CNCC[C@H]2O)c1	6.47	-42.6
CCN(CC(=O)NC(C)C)S(=O)(=O)N1CCCCCC1	-4.33	-4.09
Cc1cc(C)n(CC2CCCN2C(=O)c2c[nH]c3ncccc23)n1 (centres undefined)	-1.92	26.8
CC(=O)NCC1CCN(CC2CCOc3ccccc3C2)CC1 (centres undefined)	1.5	1.04
O=C(NCc1cccc(F)c1)N1CCC2(CC(=O)N(c3ccsc3)C2)C1 (centres undefined)	-4.15	-7.69
O=C(CCCOc1ccccc1Cl)N1CCCC(n2cncn2)C1 (centres undefined)	-3.9	19.3
CCn1nc(C)c(CCNC(=O)C2CCCN(C(=O)N(C)C)C2)c1C (centres undefined)	-4.2	14.2
Cc1cnn(CCNCC(O)COc2ccc(C#N)cc2)c1 (centres undefined)	1.2	-30.5
CN(Cc1cccs1)C(=O)CN1CCCC1Cn1cncn1 (centres undefined)	5.56	-62.3
CN(C)C(=O)NC1COC2(CCN(Cc3ccccc3)CC2)C1 (centres undefined)	-3.84	-5.12

Compound	Percent Effect [1] [%]	Percent Effect [2] [%]
Cc1c[nH]c(CN(C)C(=O)C2CC(=O)N(Cc3ccncc3)C2)n1 (centres undefined)	2.33	-32.5
Cn1cccc1C(=O)N1CCC2(CC1)CN(c1cncnc1)C(=O)CO2	-4.72	-1.71
Cc1nnc(NC(=O)NCc2cc(F)cc(F)c2)s1	4.55	29.7
CCCS(=O)(=O)NCc1cccnc1OCC	-1.52	-6.28
COc1cc(C)sc1C(=O)N1CC(c2cccnc2)C1	3.09	12.6
COCCN1CCCN(C(=O)NC(C)Cn2ccnc2)CC1 (centres undefined)	-1.32	-14.7
CC(C)(C)c1cc(CN2CC[C@@H](NC(=O)c3cccnc3)[C@H](O)C2)n[nH]1	-4.62	14.9
CN1C[C@H]2CCN(C(=O)NC3CCCC3)CC[C@H]2S1(=O)=O	2.12	-19.5
Cn1nc(C2CCCN(C(=O)Cc3ccsc3)C2)c2nccnc21 (centres undefined)	-0.402	7.06
Cc1ccc(C(CNCC2CC2)N2CCOCC2)s1 (centres undefined)	3.84	-22.1
CCn1cnnc1CNC(=O)N(C)Cc1ccc2c(c1)OCCO2	14.5	13.4
CCN(C(=O)COC)C(c1cccnc1)c1ccc2c(c1)CCO2 (centres undefined)	2.07	-29.4
O=C1CC2(CCCCN2C(=O)c2ccsc2)CN1CC1CC1 (centres undefined)	-2.94	-8.01
CCN(Cc1nc2c(cnn2C)c(=O)[nH]1)c1cccc(F)c1	1.24	-7.65
c1ccc(Cn2cc3c(n2)C(COCC2CC2)OCC3)nc1 (centres undefined)	4.12	-12.1
Cc1csc2ncc(-c3ccnc(N4CCCC[C@@H]4CO)n3)c(=O)n12	-2.34	-17.1
COC(=O)c1cccc(C(=O)N2CCN(c3ccccc3F)CC2)n1	-0.801	-16.2
CNC(=O)C(C)(C)NC(=O)c1cc(OCC2CCC2)cc(C(=O)OC)c1	9.31	7.4
CCCN1CCC(NC(=O)NCCc2nc(CC)c(C)s2)CC1	-5.93	19.2
CCOc1ccnc(N2CCN(C(=O)c3cccc(C#N)c3)CC2)n1	-3.26	40.5
CC(C(=O)NCc1ccc(-n2cncn2)nc1)n1ccnc1 (centres undefined)	5.56	19.8
CCc1noc(CN(C)Cc2ccc(N3CCCCC3)cc2)n1	-2.17	-19.3
Cn1cnc2c1C(COCc1cccnc1)N(Cc1ccccn1)CC2 (centres undefined)	2.65	-18.6
Cc1ccc(N2CCCC3(COCCN(c4nccs4)C3)C2)nn1 (centres undefined)	-0.638	-17.6
